# Screening data (PubChem)
# Compounds with a hit are over-represented: about 2% of the library has one in this group of screens.
# TDP-43 yeast inh – qHTS of TDP-43 Inhibitors; TDP-43 expressing yeast growth rescue, BacTiter-Glo, 24 h; Potency, µM (highest dose often 46.1 µM), for the others: top-dose growth rescue (activation), actives largely listed as activators; 410,000 tested, 1.8% active; AID 652104, 2013; note: % of control where 0% means no effect; nearly all actives have a fitted effect of over 50% in size
#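 Cell-based yeast growth screen: TDP-43 expression induced in galactose, inoculum OD600=0.02 after raffinose pregrowth to mid-log. Read-out BacTiter-Glo luminescence at 24 hr, 30 deg C; inhibition of toxicity seen as signal increase.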
# Abeta rescue – qHTS for compounds that reverse cellular toxicity of Amyloid beta (A-beta) peptide in yeast: Primary Screen | yeast expressing A-beta42, growth rescue, OD600, 48 h; response scale: 0% DMSO, 100% iron-clioquinol control | Potency, µM (highest dose often 46.1 µM), most hits filed as activators | 410,000 tested, 0.063% active | AID 1347071, 2019; note: nearly all actives have a fitted effect of over 55% in size
#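 Yeast A-beta toxicity model in growth medium with pinned compounds, 48 h at 30 C; growth read as absorbance at 600 nm. Normalized to FeCl3/clioquinol equimolar mix (positive) and DMSO (negative).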
# aSyn rescue – qHTS of alpha-syn Inhibitors; 370,000 tested, 0.14% active; Yeast expressing alpha-synuclein, growth rescue, BacTiter-Glo, 24 h; Potency, µM (doses to about 46.1 µM), for the others: at the top dose growth rescue (activation), most hits filed as activators; note: % of control where 0% means no effect; nearly all actives have a fitted effect of over 65% in size
#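 Rescue of yeast growth: cells expressing toxic alpha-synuclein, induced in galactose at OD600 0.02, incubated with compound 24 h at 30 C. ATP luminescence quantified growth; inhibitors of toxicity appear as activators.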
# Glioma ERSR ind – qHTS for Inducers of the Endoplasmic Reticulum Stress Response (ERSR) in Human Glioma: qHTS. AID 602332, 2012. Potency, µM, inactives show at the top dose activation, most hits filed as activators. U87-MG GRP78 promoter luciferase reporter, 16 h. 420,000 tested, 0.02% active; note: series mostly up to about 76 µM; % of control where 0% means no effect; nearly all actives have a fitted effect of over 35% in size
#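 ERSR induction read as luciferase luminescence (Bright-Glo, 10 min at room temperature) in stably transfected human U87-MG glioma cells exposed to compounds for 16 h, using GRP78 as sensor.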
# FUS yeast rescue – qHTS for Suppressors of FUS Proteinopathy: Primary screen using FUS-linked yeast assay. 390,000 tested, 0.24% active. Potency, µM (doses to about 76.6 µM), usual class: activators. S. cerevisiae FUS-expressing, growth rescue, OD600, 24 h;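 note: plate controls were DMSO vehicle for no effect and reference control for full effect; nearly all actives have a fitted effect of over 55% in size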
#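 Cultures pregrown in 2.5% raffinose medium are shifted to minimal medium containing 2% galactose to express toxic FUS. Compounds are tested at several concentrations. After 24hr at 30C, growth is quantified at 600 nm absorbance.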
# MBNL1-CUG inh – qHTS Assay for Inhibitors of MBNL1-poly(CUG) RNA binding; Muscleblind-like protein 1 (Homo sapiens), Q9NR56; TR-FRET MBNL1-His/biotin-(CUG)12 binding, 665/545 ratio; Potency, µM (series often up to 57.5 µM), without a hit: at the highest dose activity change, negative = inhibition, most hits filed as inhibitors; 280,000 tested, 0.036% active; AID 2675, 2010; active = well fitted inhibition curve with a large enough effect in the signal ratio, with a control signal flat, not every such curve was filed as active; inconclusive = small, poorly fitted or top-dose-only effect, or effect the other way, or a change in a side signal; inactive = no such curve, though single readings can be large or run the other way; the % refers to the signal ratio; note: % is set by controls: 0 for no effect and ±100 for the full control effect
# Target sequence (Q9NR56 whole entry, looked up): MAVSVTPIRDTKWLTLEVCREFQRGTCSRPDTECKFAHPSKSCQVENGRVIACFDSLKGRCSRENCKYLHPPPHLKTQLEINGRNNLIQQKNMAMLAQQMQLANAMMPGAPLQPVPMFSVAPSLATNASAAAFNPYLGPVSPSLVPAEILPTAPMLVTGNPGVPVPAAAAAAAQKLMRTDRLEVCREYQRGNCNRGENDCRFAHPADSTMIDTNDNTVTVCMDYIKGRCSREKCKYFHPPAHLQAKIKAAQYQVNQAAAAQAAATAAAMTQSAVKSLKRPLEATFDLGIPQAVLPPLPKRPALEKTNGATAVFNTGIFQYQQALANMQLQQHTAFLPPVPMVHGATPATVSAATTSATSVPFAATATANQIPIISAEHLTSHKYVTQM
#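 Compound titration spanned 92 nM–58 uM against the MBNL1-His/biotin-(CUG)12 complex. After 60 min at room temperature with 5 nM streptavidin-XL665 and 0.055 ng/ul terbium anti-His, ratiometric 665/545 nm emission (Ex 340 nm) normalized to controls.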
# * = called active by the depositor; i = inactive; u = inconclusive; x = no result given; [ ] = dose if it differs, or a comment. Unless noted, calls come from the whole dose curve; as a rule, active = well fitted curve in the direction sought with a large enough effect; inconclusive = small, poorly fitted or top-dose-only effect, or another doubt; inactive = no such curve, though single readings can be large; an effect the other way counts as inactive or inconclusive. Potency is the fitted concentration of half-maximal effect.
SMILES,TDP-43 yeast inh,Abeta rescue,aSyn rescue,Glioma ERSR ind,FUS yeast rescue,MBNL1-CUG inh
O=C(NC(=S)Nc1ccccc1N1CCCCC1)c1ccc(F)cc1Cl,20.4%,i,-0.8%,-4.6%,x,-2.7%
C/C(=N\O)c1cc(Cl)cc(Cl)c1O,14.1µM*,i,u,-1.5%,i,-14.8%
Cc1ccc(NC(=O)CCSc2nnnn2-c2ccc3c(c2)OCO3)cc1C,17.8µM*,i,14.0%,-4.1%,i,-8.6%
NS(=O)(=O)c1cccc(NC(=O)COC(=O)c2cc(Cl)ccc2[N+](=O)[O-])c1,-12.7%,i,-3.1%,-1.5%,i,u
COc1cc(-c2nnc(-c3ccccc3)o2)cc(OC)c1OC,18.4%,i,-11.3%,3.5%,i,-5.8%
OC1(C(F)(F)F)CC(c2ccc3ccccc3c2)=NO1 (configuration not stated),3.16µM*,i,-10.2%,5.7%,i,6.9%
CS(=O)(=O)c1ccc(-c2cccc3c2OC(CNC(=O)c2cc(C4CC4)[nH]n2)C3)cc1 (configuration not stated),x,x,x,-2.5%,x,x
CCOc1ccccc1C(=O)OCC(=O)Nc1nnc(-c2ccccc2)o1,22.4µM*,u,u,0.0%,i,x
COc1ccccc1C(=O)N(Cc1cc2cc3c(cc2nc1N(C)C)OCO3)CC1CCCO1 (configuration not stated),x,x,x,-2.2%,x,x
OC(c1ccccc1)(c1ccccc1)C1CCN(CCCOc2ccc(OC(F)(F)F)cc2)CC1,x,x,x,x,i,x
COc1ccc(C2CC(c3ccc(C(F)(F)F)cc3)=NN2c2ccc(S(N)(=O)=O)cc2)cc1 (configuration not stated),12.6µM*,i,u,-11.4%,u,x
Cc1cc(Br)c(NC(=O)COC(=O)C2CCCCC2)c(Br)c1,15.8µM*,i,-0.3%,-3.6%,i,x
N#Cc1cccc(-c2nnc(SCc3ccccc3C#N)o2)c1,17.8µM*,i,13.1%,6.2%,i,-8.4%
Cc1cc(/C([O-])=C(/C(=S)Nc2ccccc2)[n+]2ccccc2)c(C)n1-c1ccccc1,6.1%,i,0.0%,-8.7%,15.8µM*,19.5%
CNC(=O)c1c(NC(=O)c2cccc(C)c2)sc2c1CCC2,14.1µM*,i,-8.3%,5.8%,i,5.3%
O=S(=O)(NCc1cccs1)c1ccc(Br)cc1,13.0%,i,1.3%,-1.8%,i,-0.1%
COc1cc(-c2cccc(OC)c2OC)cc2c1OCCN(Cc1cn[nH]c1-c1ccc(Cl)cc1)C2,x,x,x,-2.1%,x,x
Cc1ccc(NP(=O)(c2ccc(N(C)C)cc2NC(=O)c2cccs2)N2CCOCC2)cc1Cl (configuration not stated),-7.6%,i,13.7%,1.4%,3.98µM*,-4.5%
O=C(NCc1ccco1)c1ccc(Oc2ccccc2)cc1,20µM*,i,-0.1%,4.0%,i,4.4%
C#CCN1CC(N(C)CCOC(=O)c2occ3ccccc23)CS1(=O)=O (configuration not stated),x,x,x,x,i,x
FC(F)(F)c1cc(-c2ccco2)nc(NCc2cccs2)n1,20µM*,i,-10.9%,-6.0%,i,-3.7%
CCOc1cc(-c2nc3ccccc3s2)ccc1O,12.6µM*,i,3.2%,11.4%,i,x
COc1cccc(/C=N/NC(=O)C[n+]2ccccc2)c1OC,-12.9%,i,15.6%,-3.5%,i,7.3%
CC(=O)N1N=C(c2ccccc2)CC1c1cccc([N+](=O)[O-])c1 (configuration not stated),12.6µM*,i,3.6%,-2.3%,i,u
O=c1c(Cl)cc(Cl)nn1-c1ccccc1,25.1µM*,i,-1.3%,-12.7%,x,u
SMILES,TDP-43 yeast inh,Abeta rescue,aSyn rescue,Glioma ERSR ind,FUS yeast rescue,MBNL1-CUG inh
CC(=O)C(Sc1ncnc2sc3c(c12)CCCC3)C(C)=O,17.8µM*,u,u,3.0%,i,-9.8%
CC(C)(C)OC(=O)N1CCC(c2c(C(=O)N3CCN(c4ccc(Cl)cc4)CC3)cnn2-c2ccc(F)cc2F)CC1,u,i,x,-4.1%,22.4µM*,x
O=C1C=C(c2cnc3ccccc3c2)C[C@@H](c2ccc3c(c2)OCO3)C1,15.8µM*,i,6.0%,0.1%,i,x
CC(C)C[C@H](NC(=O)OC(C)(C)C)c1nnc(SCC(=O)Nc2ccc(Br)cc2)o1,0.316µM*,i,-0.8%,-4.7%,i,-4.5%
COc1cc(OC)c(OC)cc1CN1CCC(n2cc(C(=O)N3CCCCC3)nn2)CC1,x,x,x,-3.0%,x,x
COc1ccccc1C/C(N)=N/OC(=O)c1ccco1,10µM*,i,-32.7%,2.9%,i,-4.8%
COc1ccc(CN2CCN(C(C)=O)CC2)cc1OC1CCN(C(=O)c2ccc3ccccc3n2)CC1,x,x,x,2.1%,x,x
S=C(Nc1cccc2ccccc12)Nc1cccc2ccccc12,0.6%,i,11.0%,3.0%,i,x
COc1ccc(NC(=S)N2c3ccccc3CC2C)cc1OC (configuration not stated),18.2%,i,-18.7%,-1.5%,i,u
O=c1c2ccccc2[nH]c(=S)n1Cc1ccc2c(c1)OCO2,5.8%,i,8.5%,-3.1%,i,17.7%
O=C(N/N=C/c1sc(N2CCOCC2)nc1-c1ccccc1)c1ccccc1Cl,-13.6%,i,0.3%,-4.2%,i,6.6%
COC(=O)[C@]12C[C@H](CC(=O)N3CCC(c4ccccc4)CC3)C(=O)N(Cc3ccc4c(c3)OCO4)C1=C[C@H](C(C)C)O[C@@H]2C1CC1,x,x,x,x,i,x
CCOC(=O)c1cnc2c(C(F)(F)F)cccc2c1N1CCOCC1,4.9%,i[9.22 µM],11.8%,-4.2%,i,11.1%
COc1cc(NC(=O)c2ccccc2)cc(OC)c1,0.0%,i,3.55µM*,4.8%,i,1.3%
Cc1cnc2ccccc2c1/C=C/c1ccc(N(C)C)cc1,x,x,x,-4.1%,x,x
COc1ccc2cc(C(=O)N/N=C/c3sc4ccccc4c3O)ccc2c1,-10.8%,i,10µM*,-2.7%,x,u
O=C(c1ccoc1)N1CCN(c2cc(-c3cccnc3)nc3cc(-c4cccc(Cl)c4)nn23)CC1,7.94µM*,i,-0.8%,-7.2%,u,x
COc1ccc(N2CCN(c3ncnc4c3nc3n4CCCCC3)CC2)cc1,15.7%,i,x,-0.8%,i,x
O=c1c2ccccc2nnn1Cc1ccccn1,-11.0%,i,-4.2%,-3.0%,i,15.4%
Cc1nc(-c2ccc(S(=O)(=O)Nc3cc(Cl)ccc3C)cc2)co1,22.4µM*,i,u,-4.9%,i,x
CCc1sc(C(=O)Nc2nc(-c3ccccn3)cs2)cc1C,u,i,4.47µM*,-1.5%,u,x
